Measurements taken from PubChem BioAssay (NCI).
About 79,000 compounds went through this panel and 15% of them were active in at least one assay; those are over-represented in the sample as a whole. The source made the active and inactive calls. Rule as the data show it: active = growth inhibition above about 70%; inactive = the rest.

Test: NCI Yeast Anticancer Drug Screen. Data for the rad50 strain (AID 155);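 also: 0% = growth of vehicle-only cultures of the same strain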
Conditions: S. cerevisiae rad50 strain growth inhibition; at 50.0 µM; hits give high values
Method: Growth inhibition of yeast strains with defined genetic alterations is measured as a screen for potential anti-cancer activity. Selected strains with alterations in DNA damage repair or cell cycle control were exposed to compounds and growth inhibition was measured relative to vehicle treated controls. The strain used in this assay is rad50
In the case of `CC(C)CCOC(=O)c1ccccc1`, the growth inhibition is reported as -7.2% (inactive).
With `O=C1Cc2cc(O)ccc2O1` the growth inhibition was -13.4% (inactive).
For `Cc1ccc(N)cc1[N+](=O)[O-]`, the growth inhibition was 11.8% (inactive).
For `O=C(O)CNC(=O)c1ccccc1`, the growth inhibition was -46% (inactive).
With `O=[N+]([O-])c1ccc(-c2ncc(-c3ccc(Br)cc3)o2)cc1` the growth inhibition was -0.1% (inactive).
For `COc1ccc2c(c1)CCc1c-2n[nH]c1-c1[nH]nc2c1CCc1cc(OC)ccc1-2`, the growth inhibition was 0.5% (inactive).
With `C#CCSc1nnnn1-c1ccc(Br)c(C)c1` the growth inhibition was 14.8% (inactive).
For `CN(C)C(=O)Oc1cccc([N+](C)(C)C)c1`, the growth inhibition was -1.5% (inactive).
With `Sc1ccc(Nc2c3ccccc3nc3ccccc23)cc1` the growth inhibition was 28.4% (inactive).
In the case of `[O-][N+](=Nc1cccc(Cl)c1)c1cccc(Cl)c1`, the growth inhibition is reported as 19.7% (inactive).
With `O=C(NC1CCCCC1)OCc1c(COC(=O)NC2CCCCC2)c(-c2ccc(Cl)c(Cl)c2)n2c1CCC2` the growth inhibition was 16% (inactive).
With `CCOc1ccc(I)cc1` the growth inhibition was 10.9% (inactive).
For `OCCN1CCOCC1`, the growth inhibition was 31.9% (inactive).
For `O=S(=O)(O)c1ccc(Cl)c(Cl)c1`, the growth inhibition was -0.35% (inactive).
For `COCCCNC(=O)c1nnn2c1nc(N)c1cc(Cl)ccc12`, the growth inhibition was -2.65% (inactive).
With `CN(C)c1ccc(C(c2ccc(O)cc2)c2ccc(N(C)C)cc2)cc1` the growth inhibition was -10.4% (inactive).
With `O=C(Nc1ccccc1C(=O)NCC1CC1)c1cccs1` the growth inhibition was -13.1% (inactive).
In the case of `OCc1cccc2ccccc12`, the growth inhibition is reported as 27.6% (inactive).
For `CCOc1ccc2[nH]c(=S)sc2c1`, the growth inhibition was 35.5% (inactive).
For `CCCNC(=O)c1ccc(S(N)(=O)=O)cc1`, the growth inhibition was -1.5% (inactive).
In the case of `CCCCN(CCCC)CCCO`, the growth inhibition is reported as -14.4% (inactive).
In the case of `Cc1c(O)cccc1O`, the growth inhibition is reported as -5.55% (inactive).
For `CCN(CC)C(=O)/C=C(/C)c1ccccc1`, the growth inhibition was -12.6% (inactive).
In the case of `CCCCC(=O)c1ccc(OC)cc1`, the growth inhibition is reported as 1.9% (inactive).
With `N#CCc1ccc([N+](=O)[O-])cc1` the growth inhibition was -14.2% (inactive).
For `CCCC[P+](c1ccccc1)(c1ccccc1)c1ccccc1`, the growth inhibition was 45.5% (inactive).
With `CCCCC(CC)COC(C)=O` (stereo not given) the growth inhibition was 14.4% (inactive).
With `CCCCC/C=N/Nc1nc(C)cc(=O)[nH]1` the growth inhibition was 4.85% (inactive).
In the case of `Brc1cnc2ccccc2c1`, the growth inhibition is reported as 12.8% (inactive).
In the case of `Nc1nc(N)c(N=Nc2ccc(C(=O)O)cc2)c(N)n1`, the growth inhibition is reported as -3.65% (inactive).
With `CCCCCCCCCCCCCC(=O)Oc1ccc[nH]c1=O` the growth inhibition was -12.2% (inactive).
For `CN(C)CCC(=O)c1ccc(O)cc1`, the growth inhibition was 4.6% (inactive).
In the case of `c1ccc(CN2COc3c(ccc4c3OCN(Cc3ccccc3)C4)C2)cc1`, the growth inhibition is reported as 7.4% (inactive).
With `Nc1nc2c(c(-c3nc(N)nc4c3CCc3ccccc3-4)n1)CCc1ccccc1-2` the growth inhibition was -0.5% (inactive).
In the case of `CC(CN1CCCCC1)NC(=O)c1scnc1-c1ccccc1` (stereo not given), the growth inhibition is reported as -5.45% (inactive).
For `C/C(=N\NC(=O)c1ccccc1N)c1ccccc1O`, the growth inhibition was 6.15% (inactive).
In the case of `CCO/C=C1\SC(=S)N(c2cccc(C)c2)C1=O`, the growth inhibition is reported as 11.1% (inactive).
With `CC(=O)OC(C(=O)O)c1ccccc1` (stereo not given) the growth inhibition was 15.9% (inactive).
With `COc1cc(CN)ccc1O` the growth inhibition was 1.65% (inactive).
In the case of `C/C(=C\c1cc(Cl)ccc1OCC(=O)O)[N+](=O)[O-]`, the growth inhibition is reported as 38.1% (inactive).
